According to PubChem BioAssay (EPA / NIEHS):
Records with an inconclusive call do not appear. Activity calls are given as the source filed them. The calls were made as follows, unless noted: active = hit-call score of the fitted dose curve at least 0.9, where 1 is the maximum; inactive = score below 0.9.

Key:
[1] = ACEA_ER_80hr: ACEA Biosciences xCELLigence Real-Time Cell Analysis on Estrogen Receptor Agonism for Proliferation (AID 2282667; active = hit-call score of the fitted dose curve at least 0.9, where 1 is the maximum); details: T47D proliferation, impedance (xCELLigence), 80 h
Outline: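 Cell-growth kinetics were measured by impedance in T47D cells treated continuously with compound (top 100 uM final, 1:4 steps, 8 points). Activity at 80 h was scored as signal gain over the DMSO baseline.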

[2] = ATG_CRE_CIS: Attagene CIS-FACTORIAL HepG2 Assay for human cAMP Responsive Element (CRE) binding protein 3 (AID 2282926); details: HepG2 CRE cis-reporter, Attagene multiplexed mRNA; actives raise or lower the signal
Outline: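 Cells carrying cis-regulated reporter constructs respond through their own endogenous factors. After 24 h treatment, RNA is reverse-transcribed, amplified, labelled and sized by capillary electrophoresis; up- and down-regulation are both scored against vehicle.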

[3] = ATG_CMV_CIS: Attagene CIS-FACTORIAL HepG2 Assay for human CMV (Internal Marker) (AID 2282928); details: HepG2 CMV promoter reporter, transcription factor profiling; actives raise or lower the signal;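 also: endpoint acts as a background internal control marker rather than a target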
Outline: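 24 h chemical treatment, HepG2 with transient multi-reporter transfection; RNA → oligo(dT) RT → PCR → 6-FAM extension → HpaI digest → CE fluorescence. Bidirectional fit, DMSO negative control.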

[4] = ATG_DR4_LXR_CIS: Attagene CIS-FACTORIAL HepG2 Assay for human Liver X Receptor (LXR), DR4 submotif (AID 2282929); details: HepG2 Attagene DR4 cis-reporter, mRNA transcription; actives raise or lower the signal
Outline: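 DR4 cis-reporter in HepG2, 24 h exposure. Detection: RT-PCR, 6-FAM labelling, CE fragment analysis. Endpoint fitted bidirectionally, DMSO = baseline.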

[5] = biological target: Aryl hydrocarbon receptor (Homo sapiens) (UniProt P35869); experiment: ATG_Ahr_CIS: Attagene CIS-FACTORIAL HepG2 Assay for human Aryl Hydrocarbon Receptor (Ahr) (AID 2282930); details: HepG2 AhR cis-factorial reporter transcription; actives raise or lower the signal
Aryl hydrocarbon receptor (Homo sapiens), sequence (P35869 whole entry, looked up): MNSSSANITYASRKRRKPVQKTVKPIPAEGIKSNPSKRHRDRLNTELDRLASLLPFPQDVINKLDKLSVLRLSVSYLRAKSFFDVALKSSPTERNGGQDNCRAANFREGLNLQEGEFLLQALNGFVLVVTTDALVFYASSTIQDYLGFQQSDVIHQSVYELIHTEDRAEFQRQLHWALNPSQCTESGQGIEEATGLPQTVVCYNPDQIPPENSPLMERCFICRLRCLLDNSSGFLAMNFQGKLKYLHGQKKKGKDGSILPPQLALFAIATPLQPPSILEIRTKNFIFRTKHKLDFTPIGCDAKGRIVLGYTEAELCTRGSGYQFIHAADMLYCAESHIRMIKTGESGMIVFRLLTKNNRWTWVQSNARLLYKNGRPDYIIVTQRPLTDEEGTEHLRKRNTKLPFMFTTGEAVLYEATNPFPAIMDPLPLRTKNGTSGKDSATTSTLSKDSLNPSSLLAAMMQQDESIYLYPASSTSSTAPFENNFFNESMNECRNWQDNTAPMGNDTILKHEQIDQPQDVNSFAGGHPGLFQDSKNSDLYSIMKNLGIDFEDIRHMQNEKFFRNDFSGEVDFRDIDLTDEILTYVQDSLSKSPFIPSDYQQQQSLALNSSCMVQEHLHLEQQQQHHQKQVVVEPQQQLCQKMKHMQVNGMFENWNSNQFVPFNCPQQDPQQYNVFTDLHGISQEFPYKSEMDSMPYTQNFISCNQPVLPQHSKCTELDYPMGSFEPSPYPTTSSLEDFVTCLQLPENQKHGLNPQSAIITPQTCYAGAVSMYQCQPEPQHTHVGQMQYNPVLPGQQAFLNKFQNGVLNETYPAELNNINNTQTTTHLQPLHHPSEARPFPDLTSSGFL
Outline: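 Endogenous factor activity is tracked through cis-promoter reporter units transfected into HepG2 cells. Transcript levels at 24 h are read by fluorescent RT-PCR and capillary electrophoresis, with activity in either direction scored relative to DMSO.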

[6] = ATG_AP_1_CIS: Attagene CIS-FACTORIAL HepG2 Assay for human Activator Protein 1 (AP-1) (AID 2282931); details: HepG2 Attagene cis-factorial AP-1 reporter mRNA; actives raise or lower the signal
Outline: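 Cis-regulated reporter units transiently expressed in HepG2 report endogenous transcription-factor activity. Signal: reporter mRNA at 24 h, via RT-PCR and fluorescent capillary electrophoresis. Endpoint derived by bidirectional fitting, DMSO as negative control.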

[7] = ATG_AP_2_CIS: Attagene CIS-FACTORIAL HepG2 Assay for human Activator Protein 2 (AP-2) (AID 2282932); details: HepG2 AP-2 cis-reporter, Attagene transcription factor profiling; actives raise or lower the signal
Outline: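 Read-out: fluorescent reporter mRNA via RT-PCR and capillary electrophoresis, 24 h post-dose in transiently transfected HepG2. Endogenous factors drive cis-promoter reporters; gain or loss of signal fitted bidirectionally against DMSO.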

[8] = ATG_BRE_CIS: Attagene CIS-FACTORIAL HepG2 Assay for human Bone Morphogenetic Protein (BMP) Response Element (BRE) (AID 2282933); details: HepG2 BMP response element reporter, Attagene transcription factor profiling; actives raise or lower the signal
Outline: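 HepG2 cells transiently transfected with multiplexed cis-element reporter units were dosed with chemical for 24 h. Reporter mRNA was measured by RT-PCR with fluorescent labelling, HpaI digestion and capillary electrophoresis; bidirectional fitting relative to DMSO.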

[9] = biological target: Retinoic acid receptor alpha (Homo sapiens) (UniProt P10276); experiment: ATG_DR5_RAR_CIS: Attagene CIS-FACTORIAL HepG2 Assay for human Retinoic Acid Receptor Alpha (RARE), DR5 submotif (AID 2282934); details: HepG2 Attagene cis-factorial RARE DR5 reporter, mRNA; actives raise or lower the signal
Retinoic acid receptor alpha (Homo sapiens), sequence (P10276 whole entry, looked up): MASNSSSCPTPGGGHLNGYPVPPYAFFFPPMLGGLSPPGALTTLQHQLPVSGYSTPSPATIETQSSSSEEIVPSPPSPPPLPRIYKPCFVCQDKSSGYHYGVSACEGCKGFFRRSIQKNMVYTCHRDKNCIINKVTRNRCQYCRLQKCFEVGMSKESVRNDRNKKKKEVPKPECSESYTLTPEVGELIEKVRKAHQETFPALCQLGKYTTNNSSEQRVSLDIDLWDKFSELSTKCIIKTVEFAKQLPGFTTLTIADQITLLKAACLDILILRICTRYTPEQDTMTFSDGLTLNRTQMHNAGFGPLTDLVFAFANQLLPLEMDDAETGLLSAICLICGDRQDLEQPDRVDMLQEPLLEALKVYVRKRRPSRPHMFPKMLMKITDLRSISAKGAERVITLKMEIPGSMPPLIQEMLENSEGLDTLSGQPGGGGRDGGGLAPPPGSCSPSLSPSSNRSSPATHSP
Outline: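 After 24 h of chemical exposure, transiently transfected HepG2 cells were lysed for total RNA; the DR5-regulated reporter transcript was quantified via RT-PCR and capillary electrophoresis, with activity fitted bidirectionally against DMSO.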

[10] = biological target: Transcription factor E2F1 (Homo sapiens) (UniProt Q01094); experiment: ATG_E2F_CIS: Attagene CIS-FACTORIAL HepG2 Assay for human E2F Transcription Factor 1 (AID 2282935); details: HepG2 Attagene cis-reporter, E2F reporter RNA transcripts; actives raise or lower the signal
Transcription factor E2F1 (Homo sapiens), sequence (Q01094 whole entry, looked up): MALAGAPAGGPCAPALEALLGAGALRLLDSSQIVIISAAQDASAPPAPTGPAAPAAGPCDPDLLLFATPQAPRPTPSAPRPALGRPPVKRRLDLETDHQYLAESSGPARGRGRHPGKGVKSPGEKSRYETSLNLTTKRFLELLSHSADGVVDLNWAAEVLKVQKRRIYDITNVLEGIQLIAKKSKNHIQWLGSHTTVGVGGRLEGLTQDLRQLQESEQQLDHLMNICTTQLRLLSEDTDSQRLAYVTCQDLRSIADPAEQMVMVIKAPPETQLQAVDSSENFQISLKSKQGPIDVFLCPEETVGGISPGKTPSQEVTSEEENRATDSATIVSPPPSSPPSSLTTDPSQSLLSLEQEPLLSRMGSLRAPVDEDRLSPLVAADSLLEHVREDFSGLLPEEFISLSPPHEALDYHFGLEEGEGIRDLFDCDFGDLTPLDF
Outline: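 Transient MRTU transfection of HepG2; 24 h compound exposure; RNA → oligo(dT) RT → PCR → FAM label → HpaI cut → CE fluorescence. Gain/loss of signal fit against DMSO.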

[11] = ATG_E_Box_CIS: Attagene CIS-FACTORIAL HepG2 Assay for human Enhancer Box (E-box) (AID 2282936); details: HepG2 E-box cis-reporter transcription, actives raise or lower the signal
Outline: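 Transiently transfected HepG2, endogenous TF-driven reporters, 24 h dosing. Readout: RT-PCR plus capillary electrophoresis of fluorescent reporter fragments. Gain or loss of signal fitted bidirectionally against DMSO baseline.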

[12] = ATG_M_61_CIS: Attagene CIS-FACTORIAL HepG2 Assay for M61 Transcription Factor (Internal Marker) (AID 2282937); details: HepG2 Attagene CIS-FACTORIAL M61 internal marker reporter; actives raise or lower the signal
Outline: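 Background-control endpoint: HepG2 cells with cis-regulated reporter constructs, 24 h exposure, reporter mRNA detected via fluorescent primer extension and capillary electrophoresis; values from bidirectional fitting with DMSO baseline.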

[13] = ATG_EGR_CIS: Attagene CIS-FACTORIAL HepG2 Assay for human Early Growth Response 1 (EGR1) (AID 2282938); details: HepG2 Attagene CIS-FACTORIAL EGR reporter mRNA; actives raise or lower the signal
Outline: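 Endpoint derived by bidirectional fitting versus DMSO vehicle. Method: cis-promoter reporter units transfected into HepG2, 24 h dosing, RNA isolation, RT-PCR with 6-FAM primer extension and HpaI digestion, then capillary electrophoresis fluorescence detection.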

[14] = ATG_M_19_CIS: Attagene CIS-FACTORIAL HepG2 Assay for M19 Transcription Factor (Internal Marker) (AID 2282939); details: HepG2 Attagene CIS-FACTORIAL M19 internal marker reporter; actives raise or lower the signal
Outline: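 HepG2 cells transiently transfected with cis-regulated multiple reporter transcription units were dosed for 24 h; reporter mRNA was quantified by RT-PCR, 6-FAM primer-extension labelling, HpaI digestion and capillary electrophoresis, with bidirectional fitting against DMSO baseline.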

[15] = ATG_ERE_CIS: Attagene CIS-FACTORIAL HepG2 Assay for Estrogen Response Element (ERE) (AID 2282940); details: HepG2 ERE cis-reporter, Attagene RNA transcript; actives raise or lower the signal
Outline: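 HepG2 cells transiently transfected with cis-promoter-driven multiplexed reporter transcription units report endogenous TF activity. After 24 h compound exposure, reporter mRNA is quantified by RT-PCR with capillary electrophoresis fluorescence; bidirectional fitting versus DMSO baseline.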

[16] = ATG_Ets_CIS: Attagene CIS-FACTORIAL HepG2 Assay for human Erythroblast Transformation Specific (ETS) (AID 2282941); details: HepG2 ETS cis-reporter transcription, actives raise or lower the signal
Outline: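 Cis-regulated reporter mRNA induction in HepG2 (transient transfection), 24 h exposure, RT-PCR plus capillary electrophoresis detection; DMSO serves as negative control and baseline.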

[17] = biological target: Hepatocyte nuclear factor 3-beta (Homo sapiens) (UniProt Q9Y261); experiment: ATG_FoxA2_CIS: Attagene CIS-FACTORIAL HepG2 Assay for human Forkhead box A2 (FOXA2) (AID 2282942); details: HepG2 cis-reporter transcription factor activity, 24 h; actives raise or lower the signal
Hepatocyte nuclear factor 3-beta (Homo sapiens), sequence (Q9Y261 whole entry, looked up): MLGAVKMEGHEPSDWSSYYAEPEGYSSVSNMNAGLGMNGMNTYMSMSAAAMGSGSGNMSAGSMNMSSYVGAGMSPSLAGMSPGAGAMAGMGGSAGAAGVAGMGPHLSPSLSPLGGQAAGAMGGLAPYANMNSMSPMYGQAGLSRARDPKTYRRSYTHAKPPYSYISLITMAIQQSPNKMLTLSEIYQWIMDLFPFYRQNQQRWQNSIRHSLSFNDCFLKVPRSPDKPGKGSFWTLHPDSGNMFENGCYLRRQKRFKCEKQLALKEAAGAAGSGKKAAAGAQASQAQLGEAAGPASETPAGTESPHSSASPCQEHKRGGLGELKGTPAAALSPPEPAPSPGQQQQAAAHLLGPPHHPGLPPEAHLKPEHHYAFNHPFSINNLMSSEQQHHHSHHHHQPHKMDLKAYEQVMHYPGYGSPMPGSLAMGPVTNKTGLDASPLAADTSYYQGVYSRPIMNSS
Outline: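 Measured: reporter mRNA induction or loss in HepG2 transiently carrying multiple cis-regulated reporter units, 24 h after dosing. Quantified by RT-PCR plus capillary electrophoresis, normalised to DMSO.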

[18] = ATG_FoxO_CIS: Attagene CIS-FACTORIAL HepG2 Assay for human Forkhead box O (FoxO) (AID 2282943); details: HepG2 Attagene cis-reporter, FoxO element, mRNA; actives raise or lower the signal
Outline: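 Transfected HepG2 reporter cells exposed to test chemical for 24 h; reporter RNA measured by reverse transcription, PCR and fluorescent capillary electrophoresis; curves fitted for increases and decreases against DMSO.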

[19] = ATG_GATA_CIS: Attagene CIS-FACTORIAL HepG2 Assay for human GATA Binding Protein (AID 2282944); details: HepG2 GATA cis-element reporter, Attagene multiplex mRNA; actives raise or lower the signal
Outline: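 HepG2 cells transiently transfected with multiplexed cis-element reporter units reflecting endogenous transcription factor activity; reporter mRNA measured after 24 h dosing by RT-PCR, 6-FAM labeling, HpaI digestion and capillary electrophoresis. Bidirectional fitting versus DMSO baseline.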

[20] = biological target: CCAAT/enhancer-binding protein beta (Homo sapiens) (UniProt P17676); experiment: ATG_C_EBP_CIS: Attagene CIS-FACTORIAL HepG2 Assay for human CCAAT/Enhancer Binding Protein (C/EBP) beta (AID 2282927); details: HepG2 Attagene cis-factorial transcription factor reporter; actives raise or lower the signal
CCAAT/enhancer-binding protein beta (Homo sapiens), sequence (P17676 whole entry, looked up): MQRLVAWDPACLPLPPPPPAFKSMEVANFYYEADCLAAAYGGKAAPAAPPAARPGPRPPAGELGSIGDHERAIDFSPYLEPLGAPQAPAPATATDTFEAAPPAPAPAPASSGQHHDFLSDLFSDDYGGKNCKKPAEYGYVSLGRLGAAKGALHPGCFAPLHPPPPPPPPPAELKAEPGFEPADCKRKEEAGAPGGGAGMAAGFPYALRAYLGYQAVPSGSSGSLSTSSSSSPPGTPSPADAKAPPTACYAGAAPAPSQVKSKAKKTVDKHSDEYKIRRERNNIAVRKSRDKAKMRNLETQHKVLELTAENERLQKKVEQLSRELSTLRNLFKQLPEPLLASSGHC
Outline: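 HepG2, transient MRTU transfection, 24 h treatment. RT-PCR plus CE fluorescence; DMSO negative control, bidirectional fit.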

Measured: AC50

Oc1ccc2c(c1)CCC2
active: [15] 55.2 µM
not listed: [20]
inactive: all other assays above

CC(O)C#CC(C)O (stereo unspecified)
active: [3] 176 µM | [4] 64.9 µM | [5] 72.8 µM | [6] 24.7 µM | [11] 185 µM | [13] 82.9 µM | [17] 131 µM | [18] 63 µM | [19] 69.2 µM
not listed: [8] | [20]
inactive: all other assays above

C=CC(=O)OCC(F)(F)C(F)(F)C(F)(F)C(F)(F)C(F)(F)C(F)(F)C(F)(F)C(F)F
active: [4] 232 µM | [15] 5.14 µM
not listed: [6] | [8] | [9] | [20]
inactive: all other assays above

CCCCOC(=O)[C@H](C)O
not listed: [6] | [17] | [20]
inactive: all other assays above

NC(O)(C(F)(F)F)C(F)(F)F
active: [5] 126 µM
not listed: [6] | [8]
inactive: all other assays above

CO[Si](C)(CCC(F)(F)C(F)(F)C(F)(F)C(F)(F)C(F)(F)C(F)(F)F)OC
not listed: [6] | [20]
inactive: all other assays above

O=C(F)C1(F)C(F)(F)C(F)(F)C(F)(F)C(F)(F)C1(F)F
not listed: [20]
inactive: all other assays above

OCCCc1cccnc1
not listed: [20]
inactive: all other assays above

CCCCCCCCCCCCCC[P+](CCCC)(CCCC)CCCC
active: [1] 0.0203 µM | [2] 0.758 µM | [8] 0.745 µM
not listed: [6] | [20]
inactive: all other assays above

C=C(C)C(=O)OCC(F)(F)C(F)(F)C(F)(F)C(F)F
not listed: [6] | [20]
inactive: all other assays above

NC(=O)C(F)(F)C(F)(F)C(F)(F)C(F)(F)C(N)=O
not listed: [1] | [8]
inactive: all other assays above

O=S(=O)(O)CCC(F)(F)C(F)(F)C(F)(F)C(F)(F)C(F)(F)C(F)(F)C(F)(F)C(F)(F)F
not listed: [1] | [6]
inactive: all other assays above

CCCCCCCCCCCCC[N+](C)(C)Cc1ccccc1
not listed: [1] | [6] | [8] | [20]
inactive: all other assays above

CCC(Cc1c(I)cc(I)c(N)c1I)C(=O)O (stereo unspecified)
active: [3] 62.6 µM | [6] 64.6 µM | [15] 4.54 µM
not listed: [1]
inactive: all other assays above
